Screens (PubChem)
MEKK2mut PB1 HTS – signal of MEK5 binding to mutant human MEKK2 PB1 domain; AID 1530; bead flow cytometry, Alexa488-MEK5 binding to MEKK2 mutant; 0.35% of 290,000 active; percent response, % at 10 µM; in the data active means percent response above about 24%, passing the limit was not always enough
MEKK3 PB1 HTS – MEKK3-MEK5 PB1 interaction, increase or decrease | Q99759 | bead-based flow cytometry, Alexa488-MEK5 binding to MEKK3; actives lie on both sides; 0 = blocked by unlabeled MEK5, 100 = vehicle | binding response (% of control), % at 10 µM | 1.4% of 290,000 active | AID 1529;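 active means binding response more than 3 SD above or below the average of its plate-row segment, actives on both sides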;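 further: Alexa488 bead fluorescence after subtracting the streptavidin-only scavenger bead signal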
Target sequence (Q99759 whole entry, looked up): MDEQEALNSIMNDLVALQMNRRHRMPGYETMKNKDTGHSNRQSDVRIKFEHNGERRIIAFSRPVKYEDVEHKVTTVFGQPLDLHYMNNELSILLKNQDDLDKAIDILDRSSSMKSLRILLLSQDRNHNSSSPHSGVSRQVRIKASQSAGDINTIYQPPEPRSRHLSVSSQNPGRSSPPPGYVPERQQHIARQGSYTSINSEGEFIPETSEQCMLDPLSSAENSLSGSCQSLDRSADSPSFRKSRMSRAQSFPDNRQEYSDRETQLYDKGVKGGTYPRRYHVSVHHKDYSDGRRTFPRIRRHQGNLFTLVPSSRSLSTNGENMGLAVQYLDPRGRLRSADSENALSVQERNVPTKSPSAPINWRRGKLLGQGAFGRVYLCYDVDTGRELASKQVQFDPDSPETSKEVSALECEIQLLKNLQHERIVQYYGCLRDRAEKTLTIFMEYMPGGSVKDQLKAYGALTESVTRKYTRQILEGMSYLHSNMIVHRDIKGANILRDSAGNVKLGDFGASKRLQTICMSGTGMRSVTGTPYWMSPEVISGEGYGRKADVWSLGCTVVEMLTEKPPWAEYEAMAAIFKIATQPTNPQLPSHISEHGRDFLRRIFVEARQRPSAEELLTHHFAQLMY
CRFBP-R2 block – antagonists of CRF-binding protein/CRF-R2 receptor complex; HEK293 CRF-R2/CRF-BP, CRF-induced calcium fluorescence; inhibition, % at 11.8 µM; 0.59% of 350,000 active; AID 588475;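 active means inhibition of the ligand-induced calcium signal above about 50% at the single tested concentration, limit read from the data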
MEKK2wt PB1 HTS – raises or lowers MEK5 binding to wildtype human MEKK2 PB1 domain; binding response (% of control), % at 10 µM; bead flow cytometry, Alexa488-MEK5 binding to MEKK2 WT; actives lie on both sides; 1.1% of 290,000 active; in the data active means binding response below about 67% or above about 130%
ABCB6 inh MLPCN – human ABCB6 transporter inhibition | K562-ABCB6 porphyrin accumulation, flow cytometry, 1 h; stronger effect = lower value | fluorescence ratio to DMSO, % at 10 µM | 0.19% of 360,000 active | AID 602162;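 active means fluorescence ratio to DMSO below 75%, the collection mean minus 3 SD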;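 further: signal is porphyrin accumulated inside mitochondria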
CRFBP-R2 agonist – agonists of human CRF-binding protein/CRF-R2 receptor complex; HEK293 CRF-R2/CRF-BP, calcium dye fluorescence (FLIPR); percent of saturating CRF peptide response; 0.46% of 350,000 active; activation, % at 13.2 µM; AID 588473;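 active means activation of at least 50%, plus an integration ratio under a set limit after plate pattern correction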
MEKK2wt confirm – raises or lowers MEK5 binding to wildtype human MEKK2, retest; 2.4% of 5,900 active; binding response (% of control), % at 10 µM; shares compounds with MEKK3 PB1 HTS; bead flow cytometry, Alexa488-MEK5 binding to MEKK2 WT; actives lie on both sides; AID 1892; in the data active means binding response below about 16% or above about 210%; inactive means in between
MEKK2mut-MEK5 – signal of MEK5 binding to mutant human MEKK2, retest; 2% of 5,900 active; percent response, % at 10 µM; shares compounds with MEKK3 PB1 HTS; bead flow cytometry, Alexa488-MEK5 binding to MEKK2 mutant; AID 1893; in the data active means percent response mostly above about 71%, no sharp cut-off; inactive means mostly below about 38%;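 further: higher means compound restores mutant binding toward wildtype level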
MEKK3-MEK5 inh – MEKK3-MEK5 PB1 inhibition, single concentration confirmation. shares compounds with MEKK3 PB1 HTS. bead flow cytometry, Alexa488-MEK5 binding to MEKK3; stronger effect = lower value. binding response (% of control), % at 10 µM. 1.8% of 5,900 active;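 active means binding response below 72% of control, or above a set upper limit, though filed actives all read lower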
Hits are given with their value; i = inactive; nt = no result given; [ ] = remark or other dose. Most compounds without a hit are left out; they make up all but 2.9% or so of the library.

SMILES	MEKK2mut PB1 HTS	MEKK3 PB1 HTS	CRFBP-R2 block	MEKK2wt PB1 HTS	ABCB6 inh MLPCN	CRFBP-R2 agonist	MEKK2wt confirm	MEKK2mut-MEK5	MEKK3-MEK5 inh
COCCCn1c(SCC(=O)NC2CCCC2)nnc1-c1cccs1	i	i	i	i	i	i	nt	nt	nt
CCO[C@H]1OC(C(=O)NC2CC2)=C[C@@H](c2c[nH]c3ccccc23)[C@@H]1CCCO	i	i	i	i	i	i	nt	nt	nt
COc1ccc(Br)c(C(=O)OCC(=O)N2CCC(Cc3ccccc3)CC2)c1	nt	nt	i	nt	i	i	nt	nt	nt
COc1ccccc1-n1cnnc1SCC(=O)N1CCOCC1	i	i	i	i	i	i	nt	nt	nt
CC(C)(C)c1ccc(C(=O)CC(=O)c2cc(Cl)ccc2O)cc1	i	i	i	i	i	i	nt	nt	nt
CS(=O)(=O)c1ccc(C(=O)Nc2ccc(S(=O)(=O)N3CCCCC3)cc2)cc1	nt	nt	i	nt	i	i	nt	nt	nt
O=C(CNC(=O)C1CCCCC1)Nc1ccc(Cl)cc1	i	i	i	i	i	i	nt	nt	nt
Cc1ccc(C(=O)C(C)OC(=O)CCN2C(=O)C3C4C=CC(C5CC45)C3C2=O)cc1 (stereo not drawn)	i	i	i	i	i	i	nt	nt	nt
COc1cc(CNC(C)c2ccccc2)cc(Br)c1OCc1ccccc1 (stereo not drawn)	i	i	i	192.0	i	i	i	i	i
Cc1cccc(N(Cc2ccccc2)C(=O)CCl)c1	i	i	i	i	i	i	nt	nt	nt
O=C(Cn1cc([N+](=O)[O-])ccc1=O)NCC1COc2ccccc2O1 (stereo not drawn)	nt	nt	i	nt	i	i	nt	nt	nt
Cc1ccc([C@@H]2CC=C(C(=O)O)[C@H](c3cccc(F)c3)N2S(=O)(=O)c2ccccc2C)cc1	nt	nt	i	nt	i	i	nt	nt	nt
CCN(CC)CC(=O)Nc1ccc2c(c1)Nc1ccccc1CC2	i	i	i	135.0	i	i	i	i	i
CCC(=O)N1CCN(c2ccc(Cl)cc2NC(=O)Cc2ccccc2)CC1	i	i	i	i	i	i	nt	nt	nt
CSc1cccc(CN2CCN(CCc3ccccc3)C(CCO)C2)c1 (stereo not drawn)	i	i	i	i	i	i	nt	nt	nt
C#CCOCCOCCOCCNc1nc(N2CCN(C(=O)C(Cc3cc4ccccc4[nH]3)n3cc(C(N)C(C)CC)nn3)CC2)nc(N2CCN(C(=O)C(Cc3cc4ccccc4[nH]3)n3cc(C(N)C(C)CC)nn3)CC2)n1 (stereo not drawn)	105.0	i	i	254.0	i	i	254.0	107.0	i
Cc1ccc(SCCNC(=O)/C=C/c2ccc([N+](=O)[O-])cc2)cc1	i	0.0[inhibitor]	i	1.0[inhibitor]	i	i	i	i	i
Cc1ccccc1N1CCN(CCCN2C(=O)CC(=C(c3ccccc3)c3ccccc3)C2=O)CC1	i	i	i	i	i	i	nt	nt	nt
CC(=O)Nc1sc(/C(C#N)=C\c2cccc(Cl)c2)nc1-c1ccc(C)cc1	i	i	i	13[inhibitor]	i	319	i	i	i
CC1NC(=O)NC1CCCCCC(=O)NCCc1ccccc1 (stereo not drawn)	i	1.0[inhibitor]	i	-2.0[inhibitor]	i	i	i	i	i
O=C(CN1CCN(c2ccccc2F)CC1)NC(=O)NC1CCCCC1	nt	nt	i	nt	i	i	nt	nt	nt
O=S(=O)(c1ccc(F)cc1)c1nc(-c2ccco2)oc1Nc1ccc(F)cc1	i	137	i	i	i	i	i	i	i
CCOC(=O)C(NC(=O)c1ccccc1Cl)(Nc1ccc(C(F)(F)F)cc1)C(F)(F)F (stereo not drawn)	i	151.0	i	i	i	i	i	i	i
O=C1CC(=C(c2ccccc2)c2ccccc2)C(=O)N1CCCCN1CCN(c2cccc(Cl)c2)CC1	i	i	i	142.0	i	i	i	i	i
COc1ccc(Nc2nc(C)c3ccccc3n2)cc1	i	i	i	140.0	i	i	i	i	i
SMILES	MEKK2mut PB1 HTS	MEKK3 PB1 HTS	CRFBP-R2 block	MEKK2wt PB1 HTS	ABCB6 inh MLPCN	CRFBP-R2 agonist	MEKK2wt confirm	MEKK2mut-MEK5	MEKK3-MEK5 inh
N=C1/C(=C/c2cccn2Cc2ccc(F)cc2)C(=O)N=C2SC=CN12	i	i	i	i	i	i	nt	nt	nt
Cc1cc2c(cc1S(=O)(=O)N1CCN(c3cccc(C(F)(F)F)c3)CC1)OCC(=O)N2	i	i	i	i	i	i	nt	nt	nt
CCOc1cccc2sc(N(CCN(CC)CC)C(=O)c3ccc(S(=O)(=O)N4CCCCC4)cc3)nc12	i	i	i	i	i	i	nt	nt	nt
COc1ccccc1C1CC(=O)NC(C)=C1C(=O)OC(C)C (stereo not drawn)	i	49[inhibitor]	i	i	i	i	i	i	i
O=[N+]([O-])c1cccc(-n2nnnc2CN2CCCCCC2)c1	i	122	i	i	i	i	i	i	i
COc1ccc(/C=N/NC(=O)c2nc(-c3ccccc3)n(-c3ccccc3)n2)cc1OC	i	151	i	i	i	i	i	i	i
Cc1cc(/C=C2\C(=O)NN(c3ccccc3)C2=O)c(C)n1-c1ccccc1O	i	36.0[inhibitor]	i	32.0[inhibitor]	i	i	i	i	i
CCC(=O)Nc1ccc2c(c1)ncn2C	i	75.0[inhibitor]	i	i	i	i	i	i	i
Clc1ccccc1-c1nc2ccccc2c2nc3ccccc3n12	i	134	i	i	i	i	i	i	i
O=C(O)C1Nc2ccc(C(F)(F)F)cc2C2OCCC12 (stereo not drawn)	i	78[inhibitor]	i	i	i	i	i	i	i
Cc1csc2ncc(C(=O)NCCc3ccccc3)c(=O)n12	i	i	i	i	i	i	nt	nt	nt
CCN1CCN(c2cc(C(C)(C)C)nc3c(-c4ccccc4)c(C)nn23)CC1	i	i	i	147.0	i	i	i	i	i
C=CCn1c(-c2ccccc2)c[nH]c1=S	i	124	i	i	i	i	i	i	i
CN(C)CCN(C(=O)c1ccc(S(=O)(=O)N2CCCC2)cc1)c1nc2ccc(Br)cc2s1	i	i	i	138.0	i	i	i	i	i
CCOc1ccccc1N(CC(=O)NC1CCCCC1)S(=O)(=O)c1ccc(C)cc1	i	i	i	i	i	i	nt	nt	nt
NS(=O)(=O)c1ccc(CCNC(=O)CCc2nc3sc4c(c3c(=O)[nH]2)CCCC4)cc1	nt	nt	i	nt	i	i	nt	nt	nt
Cc1nn(CC(=O)N2CCN(c3cccc(C(F)(F)F)c3)CC2)c(=O)c2cccn12	i	i	i	i	i	i	nt	nt	nt
CC12CN3CC(C)(CN(C1)C3c1ccc(F)cc1)C2 (stereo not drawn)	i	130	i	i	i	i	i	i	i
CCN(c1ccccc1)S(=O)(=O)c1cc(C(=O)Nc2ccccc2Cl)ccc1F	i	66.0[inhibitor]	i	i	i	i	i	i	i
Nc1n[nH]c(-c2ccc(F)cc2)n1	i	i	i	i	i	i	nt	nt	nt
